Source: the supplement of paper PMC6555819

Assays:
Experiment in all cases: PBM binding z-score (relative to random genomic background probes); higher = stronger binding; sequences stand for … in GC…GCGATTGACAGCGTAGAATGAAGG
[1] = system: PPARg:RXRa DBDmut IVT, anti-RXR (DBD mutation: RXRa K156A/R161A, NR concentration 270 nM, RXRa partner concentration 90 nM)
How it was run: (§1)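 Binding z-scores were set against random background probes. The data came from custom Agilent 4×180K protein-binding microarrays carrying double-stranded probes with 34-nt variable regions, incubated 1 h with ligand-free nuclear receptor dimers. Partner-specific antibodies detected binding, and scanned fluorescence was regression-normalized.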

[2] = system: PPARg:RXRa IVT, anti-PPARg (NR concentration 270 nM, RXRa partner concentration 90 nM)
How it was run: as §1

[3] = system: PPARg DBDmut:RXRa IVT, anti-PPARg (DBD mutation: PPARg1 K132A/R137A, NR concentration 270 nM, RXRa partner concentration 90 nM)
How it was run: as §1

[4] = system: PPARg DBDmut IVT, anti-PPARg (DBD mutation: PPARg1 K132A/R137A, NR concentration 270 nM)
How it was run: as §1

[5] = system: PPARg homodimer (NR concentration 180 nM)
How it was run: as §1

[6] = system: PXR:RXRa (NR concentration 270 nM, RXRa partner concentration 90 nM)
How it was run: as §1

[7] = system: PXR homodimer (NR concentration 270 nM)
How it was run: as §1

[8] = system: RARa:RXR (NR concentration 270 nM, RXRa partner concentration 90 nM)
How it was run: as §1

[9] = system: RARa homodimer (NR concentration 270 nM)
How it was run: as §1

[10] = system: RARb:RXRa (NR concentration 270 nM, RXRa partner concentration 90 nM)
How it was run: as §1

[11] = system: RARb homodimer (NR concentration 270 nM)
How it was run: as §1

[12] = system: RARg:RXRa (NR concentration 270 nM, RXRa partner concentration 90 nM)
How it was run: as §1

[13] = system: RARg homodimer (NR concentration 270 nM)
How it was run: as §1

[14] = system: RXRa DBDmut IVT, anti-RXR (DBD mutation: RXRa K156A/R161A, NR concentration 90 nM)
How it was run: as §1

[15] = system: RXRa homodimer (NR concentration 180 nM)
How it was run: as §1

[16] = system: THRa:RXRa (NR concentration 90 nM, RXRa partner concentration 90 nM)
How it was run: as §1

[17] = system: THRa homodimer (NR concentration 90 nM)
How it was run: as §1

[18] = system: VDR homodimer (NR concentration 270 nM)
How it was run: as §1

| Sequence | PBM binding z-score [1] | PBM binding z-score [2] | PBM binding z-score [3] | PBM binding z-score [4] | PBM binding z-score [5] | PBM binding z-score [6] | PBM binding z-score [7] | PBM binding z-score [8] | PBM binding z-score [9] | PBM binding z-score [10] | PBM binding z-score [11] | PBM binding z-score [12] | PBM binding z-score [13] | PBM binding z-score [14] | PBM binding z-score [15] | PBM binding z-score [16] | PBM binding z-score [17] | PBM binding z-score [18] |
| --- | --- | --- | --- | --- | --- | --- | --- | --- | --- | --- | --- | --- | --- | --- | --- | --- | --- | --- |
| GCTATTAGTAGAAAGGGCAACCGAATGATTCTCG | 0.164 | 0.803 | 0.319 | 0.449 | 1.28 | 0.256 | -0.0739 | 0.703 | 1.09 | 1.96 | 1.83 | 0.904 | 1.32 | 0.538 | 0.634 | 0.234 | -0.401 | -0.301 |
| CATACAGGGTCAGATAGGCCAGAGTAGGGACGGC | 0.492 | 2.13 | 1.29 | 1.07 | 2.72 | 2.05 | 0.241 | 2.94 | 0.209 | 3.55 | 2.99 | 4.18 | 4.16 | 1.83 | 3.75 | 2.81 | 0.777 | 1.47 |
| TCTATTAGTTGACGGGCAACCGACGAGTCCGTTT | 2.04 | 0.118 | 0.163 | 0.317 | 0.156 | 0.38 | 0.151 | 0.201 | 0.109 | 0.613 | -0.1 | 0.0549 | -0.0135 | 1.46 | 0.417 | -0.223 | -0.348 | 0.718 |
| CAAACTAGCTCACAGAGGTCAAAGTCCGTGCGTA | 0.877 | 2.03 | 0.153 | 0.182 | 4.66 | 5.9 | 3.09 | 6.47 | 2.88 | 3.87 | 4.34 | 5.3 | 4.81 | 1.5 | 6.31 | 3.53 | 1.27 | 3.71 |
| CAAACTAGGTCAAGAGGTAAAAGTCCGCTTCCCG | 8.5 | 8.39 | 6.02 | 5.32 | 3.74 | 1.92 | 0.28 | 3.43 | 0.988 | 4.19 | 3.32 | 4.71 | 4.74 | 1.44 | 3.45 | 2.99 | 1.2 | 0.657 |
| CCTACTGGGCCATTCAGAGGTAATTGATCATATG | 3.91 | 3.26 | -0.325 | -0.711 | -0.319 | -0.537 | -0.389 | -0.179 | -0.252 | 0.178 | -0.0878 | 0.0655 | 0.162 | -0.042 | -0.244 | 0.3 | -0.433 | -0.114 |
| CGTCAAAATTCAACTAAGGTAACGTAAAGCACGC | -0.174 | 0.543 | 0.555 | 1.22 | -0.0431 | 0.326 | 0.413 | 1.71 | 1.69 | 0.577 | 0.445 | 0.33 | 0.586 | 0.407 | 0.529 | 2.94 | 1.75 | 0.233 |
| CCTACTGGGCCACGAATGGTCATTGATTCAGTGA | 5.35 | 5.07 | -0.0715 | 0.085 | 0.236 | -0.684 | -0.838 | -0.385 | -0.616 | 0.436 | 0.417 | -0.0594 | 0.262 | -0.448 | -0.409 | -0.231 | -0.537 | -0.38 |
| CCTAGCAGGCTAGGGTCACTCAAGCATTTCGCTT | 0.26 | 0.393 | -1.9 | -1.59 | 1.58 | 3.3 | -0.41 | 4.27 | -0.0687 | 2.89 | 2.67 | 3.35 | 2.35 | 0.61 | 3.65 | 3.64 | 1.81 | 1.07 |
| CGTCAAAGTTCAAGGTAACGTACCAGAAAGCAGC | 0.681 | 2.41 | 0.882 | 0.599 | 4.5 | 4.28 | 3.52 | 3.57 | 2.48 | 5.12 | 3.97 | 5.35 | 6.14 | 4.5 | 4.54 | 3.12 | 1.39 | 3.21 |
| CAAACTAGGTTACAGAGGTCAAAGTCCGTGCGTA | 7.75 | 7.64 | 1.98 | 1.29 | 4.38 | 6.32 | 7.32 | 7.03 | 2.06 | 4.44 | 4.97 | 6.01 | 5.51 | 2.53 | 7.1 | 4.14 | 2.24 | 5.09 |
| AGAACGAGGGCACGCTGAGATGATAGCAGAGTAG | 4.28 | 3.41 | 0.615 | 0.133 | 0.5 | 0.342 | -0.229 | 0.762 | -0.576 | 2.5 | 1.2 | 1.91 | 2.21 | 1.8 | 1.41 | 1.48 | -0.0737 | 0.452 |
| GCTAGCAGGGCATTTGGGTCACTCAATGACGGGC | 2.42 | 3.14 | 0.0662 | -0.844 | 0.341 | 1.06 | 0.171 | 1 | -0.58 | 1.76 | 1.89 | 1.32 | 1.26 | 0.672 | 1.16 | 2.07 | 0.291 | 0.573 |
| ACTCGGAGGACAAAGGTCTGAGCTACGCCAGTGA | -0.243 | 0.315 | -0.994 | -1.15 | 0.144 | -0.428 | -0.379 | -0.531 | -0.889 | 1.3 | 0.62 | 0.869 | 0.954 | 0.352 | 0.0538 | 0.538 | -0.424 | -0.296 |
| CAAACTAGGTCAAGGTCAAAGTGGGTTTGTGCCA | 8.63 | 8.56 | 2.16 | 1.39 | 3.95 | 5.56 | 2.52 | 5.18 | 1.68 | 5.14 | 5.23 | 5.95 | 6.67 | 3.05 | 5.78 | 4.34 | 3.93 | 5.14 |
| GCGACTGGGGCATCTGCAGGTTACCATAACTTAA | 3.92 | 2.96 | -0.0823 | -0.117 | 0.207 | 0.314 | -0.507 | 0.637 | -1.22 | 0.859 | 1.06 | 1.21 | 0.411 | -0.0161 | 0.555 | 1.14 | -0.146 | -0.456 |
